Data on five compounds can be found in the supplement of paper PMC6897291.

This assay relates to RIVA. As to the kind of experiment: growth inhibition by drug alone (1 - RLU/untreated control) (fraction); higher = stronger inhibition. As to conditions: 177Lu-lilotomab satetraxetan 0 ug/ml. The procedure: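 RIVA (RI-1) ABC-DLBCL cells were pretreated or not for 18 h with 0.5 ug/ml 177Lu-lilotomab satetraxetan (600 MBq/mg), washed and seeded (3000 cells/well) on 384-well plates pre-printed with the Selleck Cambridge Cancer Compound library. Viability was read by RealTime-Glo luminescence on days 3-6 after seeding. Effect = 1 - RLU/mean RLU of the 48 untreated no-drug control wells per plate; Bliss score = (M-E)/(1-Fa).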

Each structure is given as a SMILES string.

`Cn1cc(C2=C(c3cn(C4CCN(Cc5ccccn5)CC4)c4ccccc34)C(=O)NC2=O)c2ccccc21`: the “growth inhibition by drug alone” value runs as follows: (10 nM, time (day): 3) -0.161; (10 nM, time (day): 4) -0.222; (10 nM, time (day): 5) -0.236; (10 nM, time (day): 6) -0.302; (100 nM, time (day): 3) -0.273; (100 nM, time (day): 4) -0.319. The “growth inhibition by drug alone” value was -0.329 (100 nM, time (day): 5) and -0.414 (100 nM, time (day): 6).
As to `Cc1ccccc1-n1c(Cn2cnc3c(N)ncnc32)nc2cccc(C)c2c1=O`, the “growth inhibition by drug alone” value reads like this: (10 nM, time (day): 3) -0.0276; (10 nM, time (day): 4) -0.0854; (10 nM, time (day): 5) -0.0849; (10 nM, time (day): 6) -0.118; (100 nM, time (day): 3) 0.0893; (100 nM, time (day): 4) -0.00364. Moreover, the “growth inhibition by drug alone” value is, setting by setting: (100 nM, time (day): 5) -0.0617; (100 nM, time (day): 6) -0.104.
With `CC[C@@H](C(=O)[C@@H](C)[C@@H](O)[C@H](C)[C@@H]1O[C@@H]([C@@H](CC)C(=O)O)CC[C@@H]1C)[C@H]1O[C@]2(C=C[C@@H](O)[C@]3(CC[C@@](C)([C@H]4CC[C@](O)(CC)[C@H](C)O4)O3)O2)[C@H](C)C[C@@H]1C` [Salinomycin (Procoxacin)], the “growth inhibition by drug alone” value reads like this: (10 nM, time (day): 3) 0.136; (10 nM, time (day): 4) 0.0825; (10 nM, time (day): 5) -0.0184; (10 nM, time (day): 6) -0.226; (100 nM, time (day): 3) 0.144; (100 nM, time (day): 4) 0.126. For the same compound, the “growth inhibition by drug alone” value is, setting by setting: (100 nM, time (day): 5) 0.0706; (100 nM, time (day): 6) -0.0392.
As for `CCC1(c2ccc(N)cc2)CCC(=O)NC1=O` (stereo not given) [Aminoglutethimide (Cytadren)], the “growth inhibition by drug alone” value runs as follows: (10 nM, time (day): 3) -0.0651; (10 nM, time (day): 4) -0.101; (10 nM, time (day): 5) -0.237; (10 nM, time (day): 6) -0.445; (100 nM, time (day): 3) -0.578; (100 nM, time (day): 4) -0.484. Further, the “growth inhibition by drug alone” value by setting is: (100 nM, time (day): 5) -0.518; (100 nM, time (day): 6) -0.688.
Turning to `N.N.[Cl][Pt][Cl]` [Cisplatin], the “growth inhibition by drug alone” value was -0.00407 (10 nM, time (day): 3); -0.0943 (10 nM, time (day): 4); -0.0938 (10 nM, time (day): 5); -0.114 (10 nM, time (day): 6); 0.0654 (100 nM, time (day): 3); -0.0804 (100 nM, time (day): 4). For the same compound, the “growth inhibition by drug alone” value is, setting by setting: (100 nM, time (day): 5) -0.0914; (100 nM, time (day): 6) -0.104.
